An excerpt weighted towards active compounds, which were near 5.5% of everything screened.
Six1-Eya2 blk – Six1/Eya2 interaction inhibition; Q15475+O00167; AlphaScreen GST-Six1/His-Eya2 binding, biochemical; hits give low values; activity change, % (concentration not given with the values); actives 0.56% (n = 360,000); AID 651725; in the data active means activity change below about -65%; inconclusive means mostly about -30% to -63%
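Six1/Eya2 binding was read as AlphaScreen signal after compounds were pinned into GST-Six1 plus His-tagged Eya2 (5X stock 250/500 nM) in pH 8.0 Tris/NaCl/TCEP buffer, beads added, then incubated 1 h, 37 C, dark.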
RORg inh – ROR gamma (mouse) transcription inhibition; Drosophila S2 Gal4-RORgamma UAS-luciferase reporter, 20 h; Potency, µM (titrated, usually from 53.6 µM), hits mostly inhibitors; P51450; actives 5.4% (n = 310,000); further: nearly all actives have a fitted effect of over 60% in size
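Using a luciferase readout, inhibitors were identified by reduced reporter activity in Drosophila cells coexpressing a copper-inducible Gal4–ROR gamma fusion and UAS-driven Photinus luciferase, incubated 20 hr after 700 uM copper sulfate.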
CtBP-E1A blk – blocks the CtBP interaction with E1A; AlphaScreen GST-E1A/His-CtBP binding, 1536-well; hits give low values; activity change, % (concentration not given with the values); actives 0.49% (n = 340,000); AID 651724; in the data active means activity change below about -65%; inconclusive means mostly about -30% to -63%
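Homogeneous bead-based format: GST-tagged E1A captured on glutathione donor beads, His-tagged CtBP on nickel acceptor beads; compounds precede bead addition by 2 h at 37 °C.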
VP16 counter – Gal4-VP16 reporter inhibition counter-screen; Drosophila S2 Gal4-VP16 UAS-luciferase, luminescence, 20 h; Potency, µM (doses to about 53.6 µM), usual class: inhibitors; actives 3.5% (n = 310,000); AID 2546;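 further: Gal4-VP16 expression switched on by copper sulfate through the metallothionein promoter; nearly all actives have a fitted effect of over 50% in size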
CBFb RUNX1 block – CBF-beta/RUNX1 interaction disruption; 230,000 tested, under 10 active; AlphaScreen CBFb-His/RUNX1-biotin binding, biochemical; Potency, µM (highest dose often 59.8 µM), most hits filed as inhibitors; Q01196+Q13951
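Read-out: AlphaScreen. Format: His-CBF-beta with biotinylated RUNX1 (30 nM each) preincubated 20 min, compound 15 min, Ni-chelate plus streptavidin beads 90 min; room temperature throughout.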
MBNL1-CUG inh – blocks human MBNL1 binding to CUG repeat RNA; actives 0.036% (n = 280,000); Potency, µM (top dose mostly 57.5 µM), usual class: inhibitors; TR-FRET MBNL1-His/biotin-(CUG)12 binding, 665/545 ratio; AID 2675; active means well fitted inhibition curve with a large enough effect in the signal ratio, with a control signal flat, not every such curve was filed as active; inconclusive means small, poorly fitted or top-dose-only effect, or effect the other way, or a change in a side signal; inactive means no such curve, though single readings can be large or run the other way; the % refers to the signal ratio
Target sequence (Q9NR56 whole entry, looked up): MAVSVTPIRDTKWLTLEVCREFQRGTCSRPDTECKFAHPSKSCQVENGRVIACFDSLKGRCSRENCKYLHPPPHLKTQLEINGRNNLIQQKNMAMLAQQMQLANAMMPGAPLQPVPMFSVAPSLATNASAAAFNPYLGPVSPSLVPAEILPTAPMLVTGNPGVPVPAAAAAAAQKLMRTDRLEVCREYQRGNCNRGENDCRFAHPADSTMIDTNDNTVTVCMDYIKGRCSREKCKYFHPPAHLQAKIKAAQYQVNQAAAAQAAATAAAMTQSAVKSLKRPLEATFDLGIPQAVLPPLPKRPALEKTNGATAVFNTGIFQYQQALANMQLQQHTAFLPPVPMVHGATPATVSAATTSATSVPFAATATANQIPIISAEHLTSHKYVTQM
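MBNL1-His + Biotin-(CUG)12, cpd titration 92 nM–58 uM; Tb anti-His Ab 0.055 ng/ul, SA-XL665 5 nM (final); 60 min RT; ratiometric 665/545 nm, Ex 340 nm; normalized to buffer and full-complex controls.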
Numbers stand for hits; . = inactive; ? = inconclusive; / = no result given; [ ] = dose if it differs, or a comment. Unless noted, the call rests on the fitted dose curve; in most records, active means well fitted curve in the direction sought with a large enough effect; inconclusive means small, poorly fitted or top-dose-only effect, or another doubt; inactive means no such curve, though single readings can be large; an effect the other way counts as inactive or inconclusive.

SMILES	Six1-Eya2 blk	RORg inh	CtBP-E1A blk	VP16 counter	CBFb RUNX1 block	MBNL1-CUG inh
Cn1nc(C(C)(C)C)cc1N1C(=O)CCC1(C)C(=O)NC1CCCC1 (centres undefined)	.	/	.	/	/	/
COC(=O)NCc1ccc(Cl)c(Cl)c1	.	.	.	.	.	.
CCCCNC(=O)Nc1ccc(C2SCCS2)cc1	.	.	.	.	.	/
COc1cc(/C=N/NC(N)=S)ccc1OCc1ccc(C)cc1	.	7.1µM	.	8.9µM	.	/
Cc1[nH]n(-c2ccccc2)c(=O)c1/C=N/N1C(=O)c2ccc3c4c(ccc(c24)C1=O)CC3	?	10µM	.	?	.	?
COc1ccc(C2CCCN2C(=S)Nc2ccc(C)c(C)c2)cc1OC (centres undefined)	.	13µM	.	?	.	.
CC1CCCN(c2ncnc3c2cnn3-c2ccc(Cl)cc2)C1 (centres undefined)	.	.	.	.	.	.
C/C(=N\Nc1nc2ccc(Cl)cc2o1)c1ccccc1	.	2.5µM	.	?	.	.
O=C(c1ccc(Cl)cc1)N1CCC(C(=O)N2CCCc3ccccc32)CC1	.	.	.	.	/	.
OCC(O)C(O)C(O)C(O)C(O)CO (centres undefined)	/	.	/	.	/	/
O=C(N/N=C/C=C/c1ccccc1)c1cccnc1	.	5.6µM	.	?	.	?
CN(c1ccccc1)S(=O)(=O)c1ccc(C(=O)Nc2nnc(-c3ccco3)o2)cc1	.	0.71µM	.	1.1µM	.	.
Cc1cc(C)cc(Cn2c3ccc(NC(=O)NCc4ccc(F)cc4)cc3c(=O)n2C)c1	.	/	.	/	/	/
CC(C)C[C@@H](CN)NC(=O)c1nc[nH]c1C(=O)N[C@@H](C)C(=O)CNC[C@H](C)NC(=O)c1nc[nH]c1C(=O)N[C@@H](Cc1ccccc1)C(=O)O	.	/	.	/	/	/
COc1cccc(NC(=O)c2cc3ccccc3o/c2=N\O)c1	.	8.9µM	/	20µM	/	?
CC(=O)Nc1cnc(NC(=O)c2cccc(F)c2)cc1C	.	4µM	.	?	.	.
CN1CCC(=O)N([C@H](CO)c2ccccc2)CC1	.	.	.	.	/	.
CCN(CC)C(=O)C1=C(C)N(Cc2ccccc2)C(=O)C(CC(=O)NCCCCc2ccccc2)C1 (centres undefined)	.	/	.	/	/	/
CCc1cc(C(N)=S)ccn1	.	.	.	.	.	.
CCn1cc(C(=O)O)c(=O)c2cnc(N3CCN(C(=S)NC(=O)c4ccccc4)CC3)nc21	.	2.51µM	.	.	.	.
O=C(N/N=C/c1cn(-c2ccccc2)nc1-c1cccs1)c1ccc(Cl)cc1	.	2.5µM	.	5µM	.	.
N=C(N)SCCN	.	.	.	.	.	/
Cc1ccnc2nc(C(=O)Nc3nc(-c4ccccn4)cs3)nn12	-92	?	-85	.	/	.
CC(C)(C)NC(=O)C(=O)N/N=C/c1ccc(Br)cc1	.	.	.	.	.	.
Cc1ccc(-c2cc(NC(=O)CCl)n(-c3ccccc3)n2)cc1	.	6.3µM	.	5µM	.	.
O=C(NNC(=S)NC(=O)c1ccccc1)c1ccc([N+](=O)[O-])cc1	.	3.55µM	/	1.41µM	/	?
CC(C)(CNC(=S)NCCc1ccccc1)CNC(=S)NCCc1ccccc1	.	?	?	8.9µM	.	/
C[C@@H]1CCCCO[C@@H](CN(C)C(=O)CCCN(C)C)[C@@H](C)CN([C@H](C)CO)C(=O)c2cc(NC(=O)CCC(F)(F)F)ccc2O1	.	/	.	/	/	/
c1ccc(CNc2nc(-c3ccccn3)nc3ccccc23)cc1	?	2.5µM	-77	3.5µM	/	.
CCOC(=O)C1=C([Si](C)(C)C)c2ccccc2N(S(=O)(=O)C(F)(F)F)C1C(=O)OCC (centres undefined)	/	?	/	?	.	/
